PubChem BioAssay AID1159580 (chemical genetic matrix, 2015)
Values joined by “and” are separate entries in the source; they are usually repeats but may differ in a detail not shown here. Equal values may be shown once. Screen size: about 5,500 compounds; about 2,000 (36%) were called active. Another 18% or so got no clear call; they are omitted. Rule as the data show it: active = normalized growth mostly below about 0.91 (no sharp cut-off); inconclusive = no clear call, values can overlap the other calls; inactive = mostly above about 0.92. Some of the results follow.

Experiment: chemical genetic growth profiling, strain panel (AID 1159580);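 also: tested at 20 µM; growth read once vehicle control cultures reached saturation at 30 °C; 1 = growth at the plate median or of vehicle wells; lower values mean less growth of the strain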
Settings: S. cerevisiae deletion strains, growth OD

Measured: normalized growth

COc1cc(-c2coc3cc(OC)c(OC)c(OC)c3c2=O)cc(OC)c1OC
inactive: locus YAL013W, strain DEP1, hits give low values 0.994 | locus YAL021C, strain ccr4, hits give low values 1 | locus YAL026C, strain drs2, hits give low values 1.01 | locus YAL030W, strain snc1, hits give low values 1.01 | locus YBL061C, strain skt5, hits give low values 0.996 | locus YBR009C, strain hhf1, hits give low values 0.993 | locus YBR021W, strain FUR4, hits give low values 1.02 | locus YBR023C, strain chs3, hits give low values 0.991 | locus YBR171W, strain sec66, hits give low values 0.99 | locus YBR229C, strain ROT2, hits give low values 1 | locus YBR231C, strain swc5, hits give low values 0.969 | locus YBR279W, strain paf1, hits give low values 1.01 | locus YCL011C, strain gbp2, hits give low values 1 | locus YCL016C, strain dcc1, hits give low values 0.987 | locus YCL029C, strain bik1, hits give low values 0.973 | locus YCL061C, strain MRC1, hits give low values 1.01 | locus YCL069W, strain vba3, hits give low values 1.01 | locus YCR088W, strain abp1, hits give low values 1.01 | locus YDL005C, strain med2, hits give low values 0.996 | locus YDL035C, strain GPR1, hits give low values 1.03 | locus YDL040C, strain nat1, hits give low values 0.995 | locus YDL074C, strain BRE1, hits give low values 1.02 | locus YDL101C, strain DUN1, hits give low values 0.981 | locus YDL185W, strain tfp1, hits give low values 0.968 | locus YDL192W, strain arf1, hits give low values 1.03 | locus YDR001C, strain nth1, hits give low values 0.999 | locus YDR069C, strain doa4, hits give low values 1.01 | locus YDR101C, strain arx1, hits give low values 1.06 | locus YDR137W, strain rgp1, hits give low values 1.01 | locus YDR159W, strain sac3, hits give low values 0.947 | locus YDR162C, strain NBP2, hits give low values 1.03 | locus YDR195W, strain ref2 0.963 | locus YDR297W, strain sur2, hits give low values 1.01 | locus YDR318W, strain mcm21, hits give low values 0.993 | locus YDR334W, strain swr1, hits give low values 0.994 | locus YDR335W, strain msn5, hits give low values 1 | locus YDR388W, hits give low values 0.985 | locus YDR392W, strain spt3, hits give low values 0.888 | locus YDR502C, strain sam2, hits give low values 0.985 | locus YEL003W, strain gim4, hits give low values 0.992 | locus YEL037C, strain rad23, hits give low values 1 | locus YEL061C, strain CIN8 (second series), hits give low values 1 | locus YEL061C, strain CIN8, hits give low values 0.994 | locus YER015W, strain faa2, hits give low values 1 | locus YER016W, strain bim1, hits give low values 0.999 | locus YER110C, hits give low values 0.968 | locus YER111C, strain swi4, hits give low values 0.989 | locus YER155C, strain BEM2 (second series), hits give low values 0.968 | locus YER155C, strain BEM2, hits give low values 0.984 | locus YER167W, strain BCK2, hits give low values 1 | locus YFR010W, strain ubp6, hits give low values 0.996 | locus YGL078C, strain dbp3, hits give low values 0.975 | locus YGL086W, strain mad1, hits give low values 1.01 | locus YGL167C, strain pmr1, hits give low values 1 | locus YGL173C, strain kem1, hits give low values 1 | locus YGL227W, strain vid30, hits give low values 0.99 | locus YGL240W, strain doc1, hits give low values 0.987 | locus YGL248W, strain PDE1, hits give low values 0.965 | locus YGL253W, strain hxk2, hits give low values 0.996 | locus YGR135W, strain pre9, hits give low values 0.952 | locus YGR252W, strain gcn5, hits give low values 1.01 | locus YHR013C, strain ard1, hits give low values 0.996 | locus YHR027C, strain rpn1, hits give low values 0.997 | locus YHR030C, strain SLT2, hits give low values 0.997 and 1.06 | locus YHR079C, strain IRE1 (second series), hits give low values 0.992 | locus YHR079C, strain IRE1, hits give low values 1.02 | locus YHR094C, strain hxt1, hits give low values 1 | locus YHR129C, strain ARP1, hits give low values 0.996 | locus YHR142W, strain chs7, hits give low values 0.994 | locus YHR200W, strain rpn10, hits give low values 1.01 | locus YIL066C, strain RNR3, hits give low values 1 | locus YIL073C, strain SPO22, hits give low values 0.921 | locus YIL125W, strain kgd1, hits give low values 1.01 | locus YIR030C, strain dcg1, hits give low values 0.989 | locus YJL092W, strain hpr5, hits give low values 1.01 | locus YJL095W, strain BCK1 (second series), hits give low values 1 | locus YJL095W, strain BCK1, hits give low values 0.986 and 1.07 | locus YJL115W, strain asf1, hits give low values 1 | locus YJL129C, strain trk1, hits give low values 0.988 | locus YJL134W, strain LCB3, hits give low values 1 | locus YJL154C, strain vps35, hits give low values 0.99 | locus YJL164C, strain tpk1, hits give low values 1 | locus YJL166W, strain qcr8, hits give low values 0.999 | locus YJL168C, strain set2, hits give low values 0.993 | locus YJL187C, strain SWE1 (second series), hits give low values 0.968 | locus YJR043C, strain POL32, hits give low values 1.04
